Data reported in PubChem BioAssay.
The source made the active and inactive calls. Unless noted, how the calls were made is not given here.

Tests used:
[1] = system: Wnt5a (protein binding on small-molecule microarray); assay: Wnt5a binders on small-molecule microarray, primary screen, biophysical, 635/667 nm fluorescence (AID 1142); conditions: 635 nm fluorescence, higher = more signal;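 further: fluorescence read at 667 nm with signal to noise per printed feature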
[2] = cell viability in Huh7 cells, primary screen, cytotoxicity control for HCV replication inhibitor project, CellTiter-Glo luminescence, basal, 48 h (AID 1143); conditions: Huh7 HCV replicon, higher = more signal, called active from +8 up or from −8 down;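 further: Huh7 hepatoma cells carrying a hepatitis C replication reporter with no stimulus; test concentration not given here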
[3] = P. aeruginosa biofilm formation inhibitors, primary screen, PAO1 strain, BacTiter-Glo luminescence, LB-PBS (AID 1144); conditions: 12 h, higher = more signal
[4] = CREB reporter modulators without forskolin, primary screen, cell-based, PC12, CRE-LacZ reporter, unstimulated (AID 1145); conditions: no forskolin, luminescence, 4.5 h, higher = more signal, called active from +8 up or from −8 down
[5] = CREB reporter modulators under forskolin, primary screen, cell-based, PC12, CRE-LacZ reporter, forskolin-stimulated (AID 1146); conditions: luminescence, 4.5 h, higher = more signal, called active from +8 up or from −8 down;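 further: PC12 cells with 6xCRE LacZ reporter stimulated by forskolin 10 µM; beta-galactosidase reporter signal reflecting CREB driven transcription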
[6] = biological target: Streptavidin (Streptomyces avidinii) (UniProt P22629); assay: streptavidin binders on small-molecule microarray, primary screen, artefact control for SMM compound annotation, biophysical, 635/667 nm fluorescence (AID 1147); conditions: streptavidin binding, higher = more signal;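 further: signal reflects streptavidin binding to arrayed compounds as a control protein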
Sequence of Streptavidin (Streptomyces avidinii) (P22629 whole entry, looked up): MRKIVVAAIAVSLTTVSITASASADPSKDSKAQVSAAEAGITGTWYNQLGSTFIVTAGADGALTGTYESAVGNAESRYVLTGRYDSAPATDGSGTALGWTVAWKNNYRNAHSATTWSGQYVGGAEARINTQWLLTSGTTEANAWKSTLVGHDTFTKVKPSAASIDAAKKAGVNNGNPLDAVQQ

[7] = small-molecule binders of probe aInhba, primary screen, biochemical, small-molecule microarray, 635/667 nm fluorescence (AID 1148); conditions: higher = more signal;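 further: score merges 667nm spot fluorescence with signal-to-noise for antibody binding to printed compounds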
Torsin-1A (Homo sapiens) [8] = biological target: Torsin-1A (Homo sapiens) (UniProt O14656); assay: torsin A binders from cell lysate, primary screen, small-molecule microarray, wild-type, 635/667 nm (AID 1149); conditions: COS7 hTOR1A-WT lysate, 635 nm fluorescence, higher = more signal
Sequence of Torsin-1A (Homo sapiens) (O14656 whole entry, looked up): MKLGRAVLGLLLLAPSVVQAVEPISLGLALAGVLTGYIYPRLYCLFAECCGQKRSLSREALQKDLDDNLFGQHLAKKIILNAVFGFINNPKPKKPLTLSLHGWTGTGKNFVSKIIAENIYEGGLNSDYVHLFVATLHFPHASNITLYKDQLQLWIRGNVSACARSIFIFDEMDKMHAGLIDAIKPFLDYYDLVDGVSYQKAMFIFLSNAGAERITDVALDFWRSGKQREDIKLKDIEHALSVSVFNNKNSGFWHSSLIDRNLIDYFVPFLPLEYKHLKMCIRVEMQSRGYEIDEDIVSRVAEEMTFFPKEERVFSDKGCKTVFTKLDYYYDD

Torsin-1A (Homo sapiens) [9] = biological target: Torsin-1A (Homo sapiens) (UniProt O14656); assay: small-molecule binders of mutant TOR1A in lysate, primary screen, cell lysate, small-molecule microarray, COS7 lysate, 635/667 nm fluorescence (AID 1150); conditions: COS7 hTOR1A mutant lysate, 635 nm fluorescence, higher = more signal;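 further: score pools 667 nm emission and signal to noise measuring lysate protein binding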
[10] = system: Sonic hedgehog protein (Shh); assay: small-molecule binders of Shh protein, primary screen, biochemical, small-molecule microarray, 635/667 nm fluorescence (AID 1151); conditions: small-molecule microarray binding, 635 nm fluorescence; higher = more signal;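 further: Shh protein binding to compounds spotted on small-molecule microarray slides; score combines spot fluorescence intensity with signal-to-noise across triplicate slides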
[11] = E. coli DRC41 culture turbidity changes, primary screen, E. coli filamentation inducer project, strain DRC41, OD650, 48 h (AID 1152);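 further: E. coli MC1000 strain DRC41 lacking acrAB efflux pump and sulA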; conditions: E. coli DRC41 (acrAB sulA), higher = more signal, called active from +8 up or from −8 down
[12] = small-molecule binders of probe aLefty1, primary screen, biochemical, small-molecule microarray, 635/667 nm fluorescence (AID 1153); conditions: higher = more signal;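 further: score merges spot fluorescence with signal-to-noise ratio from the scanned slide images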
[13] = PSAC antagonists in infected red cells, primary screen, cell-based, P. falciparum Indochina, OD700, 1 h (AID 1154); conditions: P. falciparum Indochina infected RBC osmotic lysis, higher = more signal, called active from +8 up or from −8 down
[14] = PSAC antagonists in infected red cells, primary screen, cell-based, P. falciparum Indochina, OD700, 2 h (AID 1155);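 further: lysis reports solute entry through the parasite surface anion channel PSAC; channel blockers reduce lysis of infected cells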; conditions: P. falciparum Indochina infected erythrocytes, osmotic lysis OD700; higher = more signal, called active from +8 up or from −8 down
[15] = osmotic lysis modulators in infected erythrocytes, primary screen, PSAC antagonist project, cell-based, P. falciparum Indochina, OD700, 3 h (AID 1156); conditions: higher = more signal, called active from +8 up or from −8 down
[16] = PSAC antagonists in infected red cells, primary screen, cell-based, P. falciparum Indochina, OD700, 18 h (AID 1157); conditions: P. falciparum Indochina infected erythrocytes, osmotic lysis OD700, 18 h; higher = more signal, called active from +8 up or from −8 down
[17] = modulators of S6 phosphorylation in cells, primary screen, cell-based, A549, cytoblot, luminescence, serum-stimulated (AID 1158); conditions: A549 phospho-S6 cytoblot, 5 h, higher = more signal;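 further: serum-stimulated A549 lung adenocarcinoma cells; signal is phosphorylated S6 detected by cytoblot immunostaining with HRP secondary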
[18] = biological target: NADPH oxidase 2 (Homo sapiens) (UniProt P04839); assay: NOX2-dependent H2O2 signal modulators, primary screen, NOX inhibitor project, cell-based, HEK293-NOX2, PMA-stimulated, Amplex Red fluorescence (AID 1159); conditions: 45 min, higher = more signal, called active from +8 up or from −8 down; further: test concentration not given here
Sequence of NADPH oxidase 2 (Homo sapiens) (P04839 whole entry, looked up): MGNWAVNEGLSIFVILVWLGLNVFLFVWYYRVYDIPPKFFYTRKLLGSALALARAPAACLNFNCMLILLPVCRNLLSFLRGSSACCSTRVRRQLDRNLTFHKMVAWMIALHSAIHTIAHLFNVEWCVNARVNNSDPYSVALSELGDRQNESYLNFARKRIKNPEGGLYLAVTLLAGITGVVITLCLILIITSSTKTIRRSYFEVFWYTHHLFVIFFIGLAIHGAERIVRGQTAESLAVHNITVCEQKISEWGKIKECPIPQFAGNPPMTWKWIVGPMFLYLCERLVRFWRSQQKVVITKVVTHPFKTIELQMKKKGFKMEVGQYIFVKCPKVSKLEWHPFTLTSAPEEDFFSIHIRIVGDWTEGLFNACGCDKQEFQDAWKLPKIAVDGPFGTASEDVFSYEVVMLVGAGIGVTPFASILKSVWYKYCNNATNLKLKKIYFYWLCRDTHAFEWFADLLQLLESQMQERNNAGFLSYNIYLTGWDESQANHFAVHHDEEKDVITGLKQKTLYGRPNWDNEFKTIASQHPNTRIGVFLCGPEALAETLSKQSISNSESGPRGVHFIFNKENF

[19] = biological target: NADPH oxidase 4 (Homo sapiens) (UniProt Q9NPH5); assay: NOX4-dependent H2O2 signal modulators, primary screen, NOX inhibitor project, cell-based, HEK293-NOX4, tetracycline-induced, Amplex Red fluorescence (AID 1160); conditions: 45 min, higher = more signal, called active from +8 up or from −8 down
Sequence of NADPH oxidase 4 (Homo sapiens) (Q9NPH5 whole entry, looked up): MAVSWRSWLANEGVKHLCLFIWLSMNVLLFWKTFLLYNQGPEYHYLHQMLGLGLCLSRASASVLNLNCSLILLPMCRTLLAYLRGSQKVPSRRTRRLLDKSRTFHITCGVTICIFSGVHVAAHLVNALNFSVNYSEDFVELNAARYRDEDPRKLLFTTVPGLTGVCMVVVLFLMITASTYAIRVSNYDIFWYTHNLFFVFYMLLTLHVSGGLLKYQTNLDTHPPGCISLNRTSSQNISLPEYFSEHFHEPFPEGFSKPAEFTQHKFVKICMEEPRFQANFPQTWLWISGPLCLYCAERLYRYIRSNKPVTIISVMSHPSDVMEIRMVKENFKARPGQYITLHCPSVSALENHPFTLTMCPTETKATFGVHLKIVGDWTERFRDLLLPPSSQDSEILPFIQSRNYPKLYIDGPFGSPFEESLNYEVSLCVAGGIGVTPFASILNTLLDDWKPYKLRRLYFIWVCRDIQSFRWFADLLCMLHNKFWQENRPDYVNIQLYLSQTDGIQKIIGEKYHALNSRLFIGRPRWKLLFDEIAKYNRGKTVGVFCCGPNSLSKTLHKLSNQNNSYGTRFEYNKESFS

[20] = biological target: NADPH oxidase 5 (Homo sapiens) (UniProt Q96PH1); assay: NOX5-dependent H2O2 signal modulators, primary screen, NOX inhibitor project, cell-based, HEK293-NOX5, Amplex Red fluorescence (AID 1161); conditions: HEK293-NOX5, ionomycin, 45 min, higher = more signal
Sequence of NADPH oxidase 5 (Homo sapiens) (Q96PH1 whole entry, looked up): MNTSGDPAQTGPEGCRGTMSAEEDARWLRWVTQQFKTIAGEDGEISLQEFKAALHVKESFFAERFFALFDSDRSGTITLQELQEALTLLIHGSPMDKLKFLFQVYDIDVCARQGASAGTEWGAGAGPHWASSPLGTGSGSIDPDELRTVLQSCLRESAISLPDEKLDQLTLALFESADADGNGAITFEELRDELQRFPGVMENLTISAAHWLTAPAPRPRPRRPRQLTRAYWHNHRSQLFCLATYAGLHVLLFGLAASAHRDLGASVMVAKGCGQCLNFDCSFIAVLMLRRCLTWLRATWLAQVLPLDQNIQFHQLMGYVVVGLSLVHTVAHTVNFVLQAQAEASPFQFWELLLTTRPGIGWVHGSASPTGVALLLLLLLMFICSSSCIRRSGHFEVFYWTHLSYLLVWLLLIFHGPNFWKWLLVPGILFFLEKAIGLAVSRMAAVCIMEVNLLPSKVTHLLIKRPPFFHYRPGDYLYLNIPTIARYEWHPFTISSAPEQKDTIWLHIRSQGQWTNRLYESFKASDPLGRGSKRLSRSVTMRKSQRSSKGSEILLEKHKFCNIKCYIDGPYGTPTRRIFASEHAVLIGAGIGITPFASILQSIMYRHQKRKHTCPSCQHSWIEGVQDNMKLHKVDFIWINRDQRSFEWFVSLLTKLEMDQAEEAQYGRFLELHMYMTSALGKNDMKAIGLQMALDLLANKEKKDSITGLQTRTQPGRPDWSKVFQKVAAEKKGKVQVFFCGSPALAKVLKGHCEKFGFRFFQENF

Compound	composite z-score [1]	z-score [2]	z-score [3]	z-score [4]	z-score [5]	composite z-score [6]	composite z-score [7]	composite z-score (Torsin-1A (Homo sapiens) [8])	composite z-score (Torsin-1A (Homo sapiens) [9])	composite z-score [10]	z-score [11]	composite z-score [12]	z-score [13]	z-score [14]	z-score [15]	z-score [16]	z-score [17]	z-score [18]	z-score [19]	z-score [20]
CCN1C(=O)[C@H]2[C@H]3[C@H](O)[C@H](O)CC(=NOCC=C(C)CCC=C(C)C)[C@@H]3CC[C@H]2C1=O	0.288	-2.44 (inactive)	0.17 (inactive)	-0.115 (inactive)	-0.157 (inactive)	-0.43	-0.204	2.38	0.981	2.07	-1.27 (inactive)	-0.22	1.17 (inactive)	0.579 (inactive)	0.0742 (inactive)	0.134 (inactive)	-0.23	1.56 (inactive)	0.207 (inactive)	-1.06
CON=C(C)CCN1CCCc2nc(C)c(C)cc21	0.377	0.258 (inactive)	0.128 (inactive)	0.345 (inactive)	-0.0543 (inactive)	0.286	-0.0645	-0.209	0.23	1.07	-2.33 (inactive)	-0.0601	1.03 (inactive)	0.498 (inactive)	0.619 (inactive)	0.49 (inactive)	-0.621	-1.52 (inactive)	-1.06 (inactive)	-0.493
COC(=O)CC=C[C@@H](C)[C@@H](C=NOC(C)CN1CCCCc2nc(C)c(C)cc21)NS(=O)(=O)c1ccc(C)cc1 (stereo not given in full)	0.104	0.453 (inactive)	0.89 (inactive)	-0.882 (inactive)	0.877 (inactive)	-0.343	-0.0221	1.05	0.705	0.56	0.599 (inactive)	0.236	-0.193 (inactive)	0.36 (inactive)	0.151 (inactive)	0.0733 (inactive)	-0.134	-0.397 (inactive)	0.339 (inactive)	0.266
C[C@@H](c1ccccc1)N1C(=O)[C@H]2[C@H]3[C@H](O)[C@H](O)CC(=NOC[C@@H](O)COCc4ccco4)[C@H]3CC[C@H]2C1=O	-0.0017	0.523 (inactive)	1 (inactive)	1.5 (inactive)	0.81 (inactive)	-0.304	-0.253	3.17	2.95	1.65	-0.309 (inactive)	-0.201	2.04 (inactive)	-0.0645 (inactive)	0.33 (inactive)	0.332 (inactive)	-0.632	-1.37 (inactive)	0.529 (inactive)	0.122
C=CC[C@@H]1C=C[C@H](Oc2ccc(C)cc2)[C@@H](COC(=O)NCc2cccc3ccccc23)O1	0.243	-2.06 (inactive)	-0.607 (inactive)	-0.527 (inactive)	-0.868 (inactive)	-0.142	-0.156	-0.0815	-0.0604	0.701	-0.575 (inactive)	-0.0501	2.39 (inactive)	0.852 (inactive)	-0.508 (inactive)	0.346 (inactive)	-0.783	0.839 (inactive)	-0.187 (inactive)	-0.146
CC(=O)OC[C@H]1O[C@H](CC=NOCC[C@@H]2C=C[C@H](OC(C)=O)[C@@H](COC(C)=O)O2)C=C[C@@H]1OC(C)=O	0.288	0.366 (inactive)	-0.358 (inactive)	0.848 (inactive)	1.4 (inactive)	0.162	-0.0471	1.06	1.05	0.654	0.645 (inactive)	0.0483	0.421 (inactive)	0.678 (inactive)	0.286 (inactive)	0.219 (inactive)	-0.696	-0.175 (inactive)	0.484 (inactive)	-0.705
O=C1[C@H]2CCn3c(=O)n(-c4ccccc4)c(=O)n3[C@H]2[C@H](O)[C@@H]2O[C@H]12	0.0253	0.332 (inactive)	0.102 (inactive)	-0.0164 (inactive)	0.0871 (inactive)	0.556	-0.272	0.0097	0.109	0.24	-0.323 (inactive)	-0.391	-0.132 (inactive)	0.105 (inactive)	0.337 (inactive)	0.304 (inactive)	-0.236	-1.3 (inactive)	-0.584 (inactive)	0.423
CCCNC(=O)OC[C@H]1O[C@H](CCON=C2C[C@@H](O)[C@@H](O)[C@@H]3[C@@H]4C(=O)N(CC)C(=O)[C@@H]4CC[C@@H]23)C=C[C@@H]1Oc1ccc(OC)cc1	0.0561	-0.402 (inactive)	1.08 (inactive)	0.68 (inactive)	0.23 (inactive)	0.842	0.0256	0.509	0.43	1.33	0.599 (inactive)	0.186	1.69 (inactive)	0.584 (inactive)	-0.0328 (inactive)	0.368 (inactive)	-0.432	-0.708 (inactive)	0.471 (inactive)	-0.818
